The values that follow come from PubChem BioAssay (EPA / NIEHS).

The nature of experiment [1]: CCTE_Shafer_MEA_acute_burst_duration_mean: CCTE's Neural Acute Assay for Mean Burst Duration, Shafer Lab (AID 2284014).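 Further: hits are decreases in mean burst duration relative to DMSO controls.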 In short, it runs like this: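 Acute exposure of mature rat cortical networks (DIV 13 or 15) grown on microelectrode arrays to 0.03-40 uM compound. Mean burst duration compared with the 40-min pre-dose baseline over a 40-min post-dose recording at 37 C.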

Experiment [2] in a line: CCTE_Shafer_MEA_acute_interburst_interval_mean: CCTE's Neural Acute Assay for Mean Interburst Interval, Shafer Lab (AID 2284016).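 Further: percent change of mean interburst interval versus each well's own pre-dose baseline; curves fitted for decrease in interburst interval relative to DMSO.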 An outline of the steps: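 MEA recording of spontaneous network bursting in primary rat cortical cultures; mean interburst interval was compared before and after a 40-min compound exposure (0.03-40 uM) and expressed as percent change, relative to DMSO.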

Experiment [3] can be described thus: CCTE_Shafer_MEA_acute_burst_percentage_mean: CCTE's Neural Acute Assay for Percentage of Spikes in a Burst, Shafer Lab (AID 2284017).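 On AC50: curve fitted for loss of signal so potency reflects decreased burst percentage.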 An outline of the steps:
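Compounds were tested at 0.03-40 uM on primary rat cortical neuron networks grown over microelectrodes, with at least three wells per compound. Spontaneous firing was recorded for 40 min before and 40 min after dosing, and the change in burst percentage was computed per well.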

The nature of experiment [4]: CCTE_Shafer_MEA_acute_burst_percentage_std: CCTE's Neural Acute Assay for Standard Deviation of Burst Percentage, Shafer Lab (AID 2284018).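 Further: fitted in the negative direction so actives lower burst percentage SD.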 An outline of the steps:
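Primary rat cortical neurons on 16-electrode MEA wells were recorded 40 min at baseline (DIV 13 or 15), then 40 min after compound (0.03-40 uM), at 37 C. Well value is SD across electrodes of spikes-in-bursts/total spikes; endpoint is percent change, DMSO-referenced.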

Experiment [5] in a line: CCTE_Shafer_MEA_acute_per_network_burst_spike_number_mean: CCTE's Neural Acute Assay for Average Number of Spikes in a Network Burst, Shafer Lab (AID 2284019). An outline of the steps:
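Acute exposure of rat primary cortical networks (DIV 13/15) on MEAs; adaptive spike detection at 8x rms noise, 37 C. Percent change in spikes per network burst after 40 min with compound (0.03-40 uM), negative direction vs DMSO.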

A short description of experiment [6]: CCTE_Shafer_MEA_acute_per_network_burst_spike_number_std: CCTE's Neural Acute Assay for Standard Deviation of Number of Spikes in a Network Burst, Shafer Lab (AID 2284020).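 Further: fitted for decrease in spike-number SD versus DMSO so actives lower it.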 An outline of the steps:
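Acute MEA exposure, rat cortical neurons, 0.03-40 uM. Per-well % change versus own baseline; DMSO as negative control.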

The nature of experiment [7]: CCTE_Shafer_MEA_acute_per_network_burst_electrodes_number_mean: CCTE's Neural Acute Assay for Mean Number of Electrodes in a Network Burst, Shafer Lab (AID 2284021).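 Further: curves fitted for decreases only so hits reduce electrodes per burst.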 An outline of the steps:
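Primary rat cortical networks, mwMEA, 37 C. 20 min stabilization, 40 min baseline, compound 0.03-40 uM, 40 min re-record. Wells need >=10 active electrodes; percent change per well, negative fitting direction.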

Experiment [8] can be described thus: CCTE_Shafer_MEA_acute_network_burst_percentage: CCTE's Neural Acute Assay for Percentage of Network Bursts, Shafer Lab (AID 2284022).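 Further: curves fitted for loss so actives lower network burst percentage.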 An outline of the steps:
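Readout is the fraction of spikes falling in network bursts, expressed as per-well percent change from a 40-min pre-exposure baseline. Primary rat cortical neurons on MEA were exposed to 0.03-40 uM compound on DIV 13 or 15 and recorded for 40 min at 37 C.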

The nature of experiment [9]: CCTE_Shafer_MEA_acute_cross_correlation_HWHM: CCTE's Neural Acute Assay for Cross Correlation at Half Width at Half Maximum, Shafer Lab (AID 2284026).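 Further: percent change per well from pre-dose baseline in spike cross-correlogram half width; hits are a decrease in cross-correlogram half width relative to DMSO.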 In short, it runs like this:
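Rat cortical neuron cultures on microelectrode arrays were equilibrated 20 min at 37 C, recorded 40 min at baseline, then 40 min after compound addition (0.03-40 uM, ≥3 wells). Spikes were detected at 8x rms noise after 300-5000 Hz band-pass filtering.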

A short description of experiment [10]: CCTE_Shafer_MEA_acute_synchrony_index: CCTE's Neural Acute Assay for Synchrony, Shafer Lab (AID 2284027).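 Further: network synchrony index of spontaneous spiking in primary rat cortical neurons on MEAs; fitted for loss of signal so actives lower synchrony relative to DMSO.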 An outline of the steps:
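Rat cortical cultures, DIV 13/15; spikes detected at 8x rms noise, 300-5000 Hz band-pass. Compound 0.03-40 uM, ≥3 wells; 40-min pre- and post-exposure recordings, 37 C. Readout: % change in synchrony index; loss-of-signal fit vs DMSO.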

Experiment [11] can be described thus: CCTE_Shafer_MEA_acute_cross_correlation_area: CCTE's Neural Acute Assay for Area of Cross Correlation, Shafer Lab (AID 2284024).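 Further: rat primary cortical neuron networks on 48-well MEA at DIV 13 or 15 with 40 min exposure; area under pooled inter-electrode spike cross-correlation near zero lag as percent change from own baseline; curves fitted for loss of cross-correlation area so actives lower synchrony.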 In short, it runs like this: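 Plates equilibrated 20 min at 37 C, then 40 min baseline was recorded, compound was added (0.03-40 uM), and a further 40 min was recorded. Wells needed ≥10 active electrodes (≥5 spikes/min) on exposure day.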

Experiment [12] is described as follows: CCTE_Deisenroth_AIME_384WELL_CTox_Active: Cytotoxicity Assessment (CTOX) in CCTE's 384-well Estrogen Receptor Transactivation Assay with AIME metabolic competence (metabolism positive), Deisenroth Lab (AID 2284037; active means hit-call score of the fitted dose curve at least 0.9, where 1 is the maximum;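 further: chemicals first conditioned 2 h by alginate-bound induced rat liver S9 before cells; activity means signal loss indicating cell death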). An outline of the steps: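 VM7Luc4E2 breast cells received medium pre-incubated 2 h with chemical over alginate microspheres holding induced male Sprague Dawley rat liver S9; viability read 24 h later by protease-substrate fluorescence. Loss of signal, bidirectional fit, 0.002–200 uM.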

A short description of experiment [13]: CCTE_Shafer_MEA_dev_firing_rate_mean: CCTE's Neural Network Formation Assay for Mean Firing Rate, Shafer Lab (AID 2284031). In short, it runs like this: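 Read-out: spike count/recording length, averaged over active electrodes, then AUC across days 5, 7, 9, 12. Rat cortical cultures on MEA; continuous 12-day exposure, media and treatment renewed DIV 5, 9; DMSO baseline.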

A short description of experiment [14]: CCTE_Shafer_MEA_dev_per_burst_spike_percent: CCTE's Neural Network Formation Assay for Percent of Spikes in a Burst, Shafer Lab (AID 2284032).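 On AC50: fitted as a decrease in burst spike percentage below DMSO baseline.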 In short, it runs like this:
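Value is trapezoidal AUC over recordings on days 5, 7, 9 and 12 of the well-mean fraction of spikes falling in single-electrode bursts; rat cortical cultures exposed continuously from plating, treatment renewed DIV 5 and 9, fitted downward against DMSO.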

Experiment [15] addresses Estrogen receptor (Homo sapiens) (UniProt P03372). Kind of experiment: CCTE_Deisenroth_AIME_384WELL_LUC_Active: CCTE's 384-well Estrogen Receptor Transactivation Assay with AIME metabolic competence (ERTA luciferase; metabolism positive), Deisenroth Lab (AID 2284030; active means hit-call score of the fitted dose curve at least 0.9, where 1 is the maximum). An outline of the steps: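 AIME metabolism-positive mode: chemicals 0.002 - 200 uM, 2 h with alginate-bound PB/BNF-induced rat S9 → medium to VM7Luc4E2 ERTA, 24 h → luciferase. Positive fit vs 17beta-estradiol; n=4 typical.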

For experiment [16] the target is unchanged. Kind of experiment: CCTE_Deisenroth_AIME_384WELL_LUC_Inactive: CCTE's 384-well Estrogen Receptor Transactivation Assay without AIME metabolic competence (ERTA luciferase; metabolism negative), Deisenroth Lab (AID 2284038; active means hit-call score of the fitted dose curve at least 0.9, where 1 is the maximum;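 further: hits raise estrogen receptor luciferase signal so potencies reflect agonists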). In short, it runs like this: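 Metabolism-negative mode: AIME lids stamped in alginate-water, no hepatic S9. 2 h chemical incubation → medium onto VM7Luc4E2 ERTA, 24 h. Readout luciferase luminescence; gain-of-signal fit vs 17beta-estradiol. Conc. 0.002 - 200 uM.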

Inconclusive results are not listed. The source made the active and inactive calls. How the source made its calls, unless noted: active means hit-call score of the fitted dose curve at least 0.9, where 1 is the maximum; inactive means score below 0.9.

Chain of Estrogen receptor (Homo sapiens) (P03372 whole entry, looked up): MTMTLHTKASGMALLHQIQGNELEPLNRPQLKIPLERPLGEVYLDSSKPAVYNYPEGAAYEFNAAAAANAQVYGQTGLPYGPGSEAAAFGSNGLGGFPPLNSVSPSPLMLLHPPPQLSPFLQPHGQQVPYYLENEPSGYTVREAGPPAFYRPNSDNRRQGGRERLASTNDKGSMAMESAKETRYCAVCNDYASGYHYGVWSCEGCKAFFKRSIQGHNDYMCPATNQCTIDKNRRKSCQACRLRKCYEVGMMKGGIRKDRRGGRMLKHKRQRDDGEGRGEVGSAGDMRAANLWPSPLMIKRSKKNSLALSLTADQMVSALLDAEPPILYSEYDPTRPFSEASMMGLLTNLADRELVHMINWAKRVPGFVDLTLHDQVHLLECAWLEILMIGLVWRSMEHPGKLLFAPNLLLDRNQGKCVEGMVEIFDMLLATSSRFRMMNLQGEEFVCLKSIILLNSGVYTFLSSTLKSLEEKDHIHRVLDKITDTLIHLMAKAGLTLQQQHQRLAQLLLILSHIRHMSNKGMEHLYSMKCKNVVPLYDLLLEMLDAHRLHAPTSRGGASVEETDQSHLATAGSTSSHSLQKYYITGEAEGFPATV

`O=C(O)C(Cl)(Cl)Cl`: the result in [1], in experiment [2], in experiment [3], in experiment [4], in experiment [5] and in experiment [6] was inactive. Besides, the compound was classed as inactive in experiment [7], in experiment [8], in experiment [9] and in [10].

As usually defined, the AC50 is the concentration giving half of the maximal activity seen. Regarding `CC(C)(c1ccccc1)c1ccc(O)c(C(C)(C)c2ccccc2)c1`, the compound was classed as inactive in experiment [1], in [5], in experiment [6], in experiment [7] and in experiment [11]. In addition, the concentration at half-maximal activity (AC50) is 4.19 µM (active) in [2]; 7.18 µM (active) in experiment [3]; 20 µM (active) in [4]; 28.6 µM (active) in experiment [8]; 9.24 µM (active) in [9]; 6.29 µM (active) in [10]. In addition, the AC50 in experiment [12] is 93.9 µM (active).

Regarding `O=C(O)C(F)(F)C(F)(F)C(F)(F)C(F)(F)C(F)(F)C(F)(F)C(F)(F)C(F)(F)C(F)(F)C(F)(F)F`, the concentration at half-maximal activity (AC50) in [1] was 20 µM (active). Further, the result in [2], in experiment [3], in experiment [4], in experiment [5], in experiment [6] and in [7] was inactive. For the same compound, the compound was called inactive in [8], in experiment [11], in [9], in experiment [10], in experiment [13] and in experiment [14].

Consider `CC(C)(C)c1cc(O)ccc1O`, for which the outcome in [1], in experiment [2], in experiment [4], in experiment [5], in experiment [7] and in experiment [8] was inactive. In addition, the compound was classed as inactive in experiment [11] and in experiment [13]. Besides, the AC50 in experiment [3] was 20 µM (active); in experiment [6], 20 µM (active); in [9], 29.3 µM (active); in experiment [10], 29.9 µM (active); in experiment [15], 0.000221 µM (active); in experiment [14] it was 10 µM (active). Further, the results for the AC50 in experiment [12] and in [16] were 137 µM (active) and 0.000233 µM (active), respectively.

For `CCOP(=S)(OCC)SCSP(=S)(OCC)OCC`, the compound was called inactive in experiment [1], in experiment [2], in experiment [4], in experiment [5], in [11] and in experiment [12]. In addition, the concentration at half-maximal activity (AC50) is 20 µM (active) in experiment [3]; 20 µM (active) in experiment [6]; 11.8 µM (active) in experiment [7]; 27 µM (active) in [8]; 32.7 µM (active) in experiment [9]; 24.4 µM (active) in [10]. Also, the AC50 is 13.4 µM (active) in experiment [15] and 10.3 µM (active) in experiment [16].

Regarding `O=C(Cc1ccccc1)c1ccccc1`, the half-maximal activity concentration (AC50) is 112 µM (active) in experiment [15] and 72 µM (active) in experiment [16]. Also, in experiment [12], the compound was called inactive.

As for `O=C(Nc1ccc2[nH]ccc2c1)c1cc2cc(F)ccc2n1Cc1cccc(F)c1`, the compound was classed as inactive in experiment [1], in experiment [3], in experiment [4], in [5], in experiment [6] and in [7]. The call in [8], in [11], in experiment [9] and in experiment [10] was inactive. Further, the AC50 in [2] was 4.2 µM (active).
